According to publication PMC4666376, “Characterisation of aptamer–target interactions by branched selection and high-throughput sequencing of SELEX pools”:

Molecular target: PAI-1 wild type, active (human, UniProt P05121 24-402)
Experiment: branched SELEX with high-throughput sequencing; PAI-1 immobilised on monoclonal anti-PAI-1 antibody mAb-1; HBS (10 mM HEPES pH 7.4, 140 mM NaCl), 2 mM MgCl2, 2 mM CaCl2, 0.1% BSA; RNA pool 100 nM; PAI-1 captured on antibody-coated wells; 45 min; binding temperature not stated (PAI-1 capture at room temperature); high values mean tight binding;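 further: Pool frequency after one selection round with this target divided by frequency before selection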
Conditions: protein: recombinant; tags: N-terminal His6; structured_RNA; 2'-F pyrimidines

Chain of PAI-1 wild type, active (P05121 24-402): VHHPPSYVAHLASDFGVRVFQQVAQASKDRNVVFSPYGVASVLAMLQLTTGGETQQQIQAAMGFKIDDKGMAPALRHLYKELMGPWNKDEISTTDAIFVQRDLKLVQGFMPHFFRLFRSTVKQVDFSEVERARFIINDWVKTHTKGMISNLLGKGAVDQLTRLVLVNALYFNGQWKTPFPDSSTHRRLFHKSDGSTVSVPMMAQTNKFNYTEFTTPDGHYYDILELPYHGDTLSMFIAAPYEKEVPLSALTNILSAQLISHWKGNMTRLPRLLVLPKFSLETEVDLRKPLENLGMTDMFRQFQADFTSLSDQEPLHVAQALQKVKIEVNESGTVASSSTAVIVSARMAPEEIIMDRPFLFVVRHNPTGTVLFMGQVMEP

First: GGGGCCACCAACGACAUUUGUCAACCGAUCACGCUUAUAGAGCGACCACGUAGGUUGAUAUAAAUAGUGCCCAUGGAUC
Second: GGGGCCACCAACGACAUUGAACCACGUAGGCUCGUUUCUGAGCCGAUCUCGAUGUUGAUAUAAAUAGUGCCCAUGGAUC
The binding signal of the first is higher: 5.14 enrichment factor for the first, 2.66 enrichment factor for the second.

Compared with “GGGGCCACCAACGACAUUUCCUAAACAGGAUCUAUACUCCUAGCGAGUAGUUCGUUGAUAUAAAUAGUGCCCAUGGAUC”, “GGGGCCACCAACGACAUUUGGACUGAAUCCAACCUUAUGCGUAAGCAUAGUUCGUUGAUAUAAAUAGUGCCCAUGGAUC” is higher in binding signal: 3.43 enrichment factor for the first, 3.55 enrichment factor for the second.

Compared with “GGGGCCACCAACGACAUUUGCAUAAUGCAUCUAUAGUCGCUAGAGACUAGCUCGUUGAUAUAAAUAGUGCCCAUGGAUC”, “GGGGCCACCAACGACAUUUGCAUUUGGCAUCCAUAUCGGGCGACCGAUAGUUCGUUGAUAUAAAUAGUGCCCAUGGAUC” is higher in binding signal: 1.69 enrichment factor for the first, 2.86 enrichment factor for the second.

First: GGGGCCACCAACGACAUUAACAACCCGUAGACGUCAUCGUCGAUCGCGUUAGUGUUGAUAUAAAUAGUGCCCAUGGAUC
Second: GGGGCCACCAACGACAUUGGUCACAUGACCACCGUAUGAUUUACUCAUAGUUCGUUGAUAUAAAUAGUGCCCAUGGAUC
The binding signal of the first is lower: 1.35 enrichment factor for the first, 2.36 enrichment factor for the second.

Compared with “GGGGCCACCAACGACAUUGUACUGUAGUCUUGAUUUUAAGACGACCAAAUGUAGUUGAUAUAAAUAGUGCCCAUGGAUC”, “GGGGCCACCAACGACAUUCCAAGAUCACUUGGACCGUGUAUUAAGUACAGUUCGUUGAUAUAAAUAGUGCCCAUGGAUC” is higher in binding signal: 1.02 enrichment factor for the first, 4.62 enrichment factor for the second.

Going from “GGGGCCACCAACGACAUUUACCGUCUGGGUAACCUUGUACGAUAGUACAGUUCGUUGAUAUAAAUAGUGCCCAUGGAUC” to “GGGGCCACCAACGACAUUUGCACACCACGUAGGCAAAUUGCCGAUCGUGCUAUGUUGAUAUAAAUAGUGCCCAUGGAUC”, the binding signal falls from 1.53 enrichment factor to 1.3 enrichment factor.

First: GGGGCCACCAACGACAUUUAUCGAAUUGAUAACCUUACGCGAGAGCGUAGUUCGUUGAUAUAAAUAGUGCCCAUGGAUC
Second: GGGGCCACCAACGACAUUAUACAGCCGAUCAUGUCACGUAGGCUGUGAUUAACGUUGAUAUAAAUAGUGCCCAUGGAUC
The binding signal of the first is higher: 9.69 enrichment factor for the first, 0.81 enrichment factor for the second.

Compared with “GGGGCCACCAACGACAUUGUACCACGUAGGAUGAAGUCAUCCGAUCACAGUGUUGAUAUAAAUAGUGCCCAUGGAUC”, “GGGGCCACCAACGACAUUUGCAAUUUAUGCAACCUUAGCGGAUUCGCUAGUUCGUUGAUAUAAAUAGUGCCCAUGGAUC” is higher in binding signal: 1.37 enrichment factor for the first, 3.88 enrichment factor for the second.

Compared with “GGGGCCACCAACGACAUUUAGCACCAGCUAACCGUACGCUCAACGCGUAGUUCGUUGAUAUAAAUAGUGCCCAUGGAUC”, “GGGGCCACCAACGACAUUCAGCGAUGUAGUGCACAUUGCACGACCAUGAUGGAGUUGAUAUAAAUAGUGCCCAUGGAUC” is lower in binding signal: 5.48 enrichment factor for the first, 0.44 enrichment factor for the second.

Compared with “GGGGCCACCAACGACAUUUCACACUGUAAGGCCAUGUGCCGACUAGAAAUUGCGUUGAUAUAAAUAGUGCCCAUGGAUC”, “GGGGCCACCAACGACAUUUAGGGUGCCGAUCAUGUCACGUAGGCAUCCGAUACGUUGAUAUAAAUAGUGCCCAUGGAUC” is higher in binding signal: 0.55 enrichment factor for the first, 0.62 enrichment factor for the second.
